Source: PubChem BioAssay (NCATS)
Records with an inconclusive call do not appear. Activity calls are given as the source filed them. The call rests on the fitted dose curve; in most records, active means well fitted cell-killing curve with a large enough effect; inconclusive means small, poorly fitted or top-dose-only effect, or effect the other way; inactive means flat fitted curve, though single readings scatter.

Key:
Assay in all cases: Primary qHTS to identify gynecologic anti-cancer compounds using libraries of approved drugs and bioactive compounds (AID 1345084); further: nearly all actives have a fitted effect of over 55% in size
[1] = system: C33A; settings: Gynecologic cancer cell panel viability, ATPlite luminescence, 48 h; series mostly up to 57.5 µM
Procedure, shortened: (§1)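 In this quantitative HTS, cell killing is estimated from loss of ATP-dependent luciferase light. Cells see five compound concentrations over a 48 h exposure.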

[2] = system: CAOV3; settings: Gynecologic cancer cell panel viability, ATPlite luminescence, 48 h; series mostly up to 57.5 µM
Procedure, shortened: as §1

[3] = system: CASKI; settings: Gynecologic cancer cell panel viability, ATPlite luminescence, 48 h; series mostly up to 57.5 µM
Procedure, shortened: as §1

[4] = system: Es-2; settings: Gynecologic cancer cell panel viability, ATPlite luminescence, 48 h; series mostly up to 57.5 µM
Procedure, shortened: as §1

[5] = system: HeLa; settings: Gynecologic cancer cell panel viability, ATPlite luminescence, 48 h; series mostly up to 57.5 µM
Procedure, shortened: as §1

[6] = system: Hek293T; settings: Gynecologic cancer cell panel viability, ATPlite luminescence, 48 h, control line for the selectivity index; series mostly up to 57.5 µM
Procedure, shortened: as §1

[7] = system: JEG-3; settings: Gynecologic cancer cell panel viability, ATPlite luminescence, 48 h; series mostly up to 57.5 µM
Procedure, shortened: as §1

[8] = system: OV90; settings: Gynecologic cancer cell panel viability, ATPlite luminescence, 48 h; series mostly up to 57.5 µM
Procedure, shortened: as §1

[9] = system: PA-1; settings: Gynecologic cancer cell panel viability, ATPlite luminescence, 48 h; series mostly up to 57.5 µM
Procedure, shortened: as §1

[10] = system: SKOV3; settings: Gynecologic cancer cell panel viability, ATPlite luminescence, 48 h; series mostly up to 57.5 µM
Procedure, shortened: as §1
On the % scale 0 is the no-effect control and ±100 the full control effect.

CC(C)(C(=O)O)c1ccc(C(O)CCCN2CCC(C(O)(c3ccccc3)c3ccccc3)CC2)cc1 (centres undefined)
inactive: Potency [1] | Potency [2] | Potency [3] | Potency [4] | Potency [5] | Potency [6] | Potency [7] | Potency [8] | Potency [9] | Potency [10]

O=c1cc[nH]c(=O)[nH]1
inactive: Potency [1] | Potency [2] | Potency [3] | Potency [4] | Potency [5] | Potency [6] | Potency [7] | Potency [8] | Potency [9] | Potency [10]

O=C(O)COc1nn(Cc2ccccc2)c2ccccc12
inactive: Potency [1] | Potency [2] | Potency [3] | Potency [4] | Potency [5] | Potency [6] | Potency [7] | Potency [8] | Potency [9] | Potency [10]

CC(=O)OCC(=O)[C@@]1(O)CC[C@H]2[C@@H]3CCC4=CC(=O)CC[C@]4(C)[C@H]3C(=O)C[C@@]21C
inactive: Potency [1] | Potency [2] | Potency [3] | Potency [4] | Potency [5] | Potency [6] | Potency [7] | Potency [8] | Potency [9] | Potency [10]

[O-][n+]1cccc(CO)c1
inactive: Potency [1] | Potency [2] | Potency [3] | Potency [4] | Potency [5] | Potency [6] | Potency [7] | Potency [8] | Potency [9]

O=C1NS(=O)(=O)c2ccccc21
inactive: Potency [1] | Potency [2] | Potency [3] | Potency [4] | Potency [5] | Potency [6] | Potency [7] | Potency [8] | Potency [9] | Potency [10]

C[C@](N)(Cc1ccc(O)cc1)C(=O)O
inactive: activity change, negative = cytotoxicity [1] 11.8% [at 6.55 µM] | activity change, negative = cytotoxicity [2] 1.31% [at 6.55 µM] | activity change, negative = cytotoxicity [3] 2.23% [at 6.55 µM] | activity change, negative = cytotoxicity [4] -8.81% [at 6.55 µM] | activity change, negative = cytotoxicity [5] 0.756% [at 6.55 µM] | activity change, negative = cytotoxicity [6] -0.946% [at 6.55 µM] | activity change, negative = cytotoxicity [7] 2.69% [at 6.55 µM] | activity change, negative = cytotoxicity [8] 0.672% [at 6.55 µM] | activity change, negative = cytotoxicity [9] 12.1% [at 6.55 µM]

CC1=C(CC(=O)O)c2cc(F)ccc2/C1=C\c1ccc(S(C)=O)cc1 (centres undefined)
inactive: Potency [1] | Potency [2] | Potency [3] | Potency [4] | Potency [5] | Potency [6] | Potency [7] | Potency [8] | Potency [9] | Potency [10]

O=C(O)c1ccccn1
inactive: Potency [1] | Potency [2] | Potency [3] | Potency [4] | Potency [5] | Potency [6] | Potency [7] | Potency [8] | Potency [9]

O=C(O)CN1C(=O)c2cccc3cccc(c23)C1=O
inactive: Potency [1] | Potency [2] | Potency [3] | Potency [4] | Potency [5] | Potency [6] | Potency [7] | Potency [8] | Potency [9] | Potency [10]

CC12CCC(CC1)C(C)(C)O2
inactive: Potency [1] | Potency [2] | Potency [3] | Potency [4] | Potency [5] | Potency [6] | Potency [7] | Potency [8] | Potency [9] | Potency [10]

CCOC(=O)c1ccc(O)cc1
inactive: Potency [1] | Potency [2] | Potency [3] | Potency [4] | Potency [5] | Potency [6] | Potency [7] | Potency [8] | Potency [9]

CCCCc1ncc(/C=C(\Cc2cccs2)C(=O)O)n1Cc1ccc(C(=O)O)cc1
inactive: Potency [1] | Potency [2] | Potency [3] | Potency [4] | Potency [5] | Potency [6] | Potency [7] | Potency [8] | Potency [9] | Potency [10]

COc1ccc(S(=O)(=O)Nc2nnc(CC(C)C)s2)cc1
inactive: Potency [1] | Potency [2] | Potency [3] | Potency [4] | Potency [5] | Potency [6] | Potency [7] | Potency [8] | Potency [9]

Nc1nc2c(ncn2CCC(CO)CO)c(=O)[nH]1
inactive: Potency [1] | Potency [2] | Potency [3] | Potency [4] | Potency [5] | Potency [6] | Potency [7] | Potency [8] | Potency [9] | Potency [10]

CC(=O)Nc1ccc(/C=N/NC(N)=S)cc1
inactive: Potency [1] | Potency [2] | Potency [3] | Potency [4] | Potency [5] | Potency [6] | Potency [7] | Potency [8] | Potency [9]

CC(=O)NC(Cc1ccccc1)C(=O)O (centres undefined)
inactive: Potency [1] | Potency [2] | Potency [3] | Potency [4] | Potency [5] | Potency [6] | Potency [7] | Potency [8] | Potency [9] | Potency [10]

O=C(O)[C@@H]1CSCN1
inactive: Potency [1] | Potency [2] | Potency [3] | Potency [4] | Potency [5] | Potency [6] | Potency [7] | Potency [8] | Potency [9] | Potency [10]

CC(COc1ccccc1)NC(C)C(O)c1ccc(O)cc1 (centres undefined)
inactive: Potency [1] | Potency [2] | Potency [3] | Potency [4] | Potency [5] | Potency [6] | Potency [7] | Potency [8] | Potency [9] | Potency [10]

CC[C@@]1(c2ccccc2)NC(=O)N(C)C1=O
inactive: Potency [1] | Potency [2] | Potency [3] | Potency [4] | Potency [5] | Potency [6] | Potency [7] | Potency [8] | Potency [9] | Potency [10]

Cc1ncc(COP(=O)(O)O)c(C=O)c1O
inactive: Potency [1] | Potency [2] | Potency [3] | Potency [4] | Potency [5] | Potency [6] | Potency [7] | Potency [8] | Potency [9] | Potency [10]

CC1(C)[C@@H]2CC[C@@]1(C)C(=O)C2
inactive: Potency [1] | Potency [2] | Potency [3] | Potency [4] | Potency [5] | Potency [6] | Potency [7] | Potency [8] | Potency [9] | Potency [10]
